In the library only some 17% were active in any assay of this set; here they are far more common.
DT40 TDP1 CPT: qHTS for Inhibitors of human tyrosyl-DNA phosphodiesterase 1 (TDP1): qHTS in cells in presence of CPT. chicken DT40 Tdp1-/-;hTDP1 cells + 20 nM CPT, ATP luminescence, 48 h. Potency, µM (top dose mostly 46.2 µM), usual class: inhibitors. actives 12% (n = 420,000). AID 686979, 2013; further: nearly all actives have a fitted effect of over 55% in size
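Cell growth measured by CellTiter-Glo luminescence after a minimum 48 h, 37 C compound exposure with 20 nM CPT in Tdp1-knockout DT40 cells stably expressing hTDP1, seeded 400/well; qHTS titration format.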
TDP1 inh: qHTS Assay for Inhibitors of Tyrosyl-DNA Phosphodiesterase (TDP1); Tyrosyl-DNA phosphodiesterase 1 (Homo sapiens), Q9NUW8; recombinant TDP1, AlphaScreen DNA substrate cleavage; Potency, µM (titrated, usually from 130 µM), hits mostly inhibitors; actives 0.28% (n = 350,000); further: nearly all actives have a fitted effect of over 40% in size
Target sequence (Q9NUW8 whole entry, looked up): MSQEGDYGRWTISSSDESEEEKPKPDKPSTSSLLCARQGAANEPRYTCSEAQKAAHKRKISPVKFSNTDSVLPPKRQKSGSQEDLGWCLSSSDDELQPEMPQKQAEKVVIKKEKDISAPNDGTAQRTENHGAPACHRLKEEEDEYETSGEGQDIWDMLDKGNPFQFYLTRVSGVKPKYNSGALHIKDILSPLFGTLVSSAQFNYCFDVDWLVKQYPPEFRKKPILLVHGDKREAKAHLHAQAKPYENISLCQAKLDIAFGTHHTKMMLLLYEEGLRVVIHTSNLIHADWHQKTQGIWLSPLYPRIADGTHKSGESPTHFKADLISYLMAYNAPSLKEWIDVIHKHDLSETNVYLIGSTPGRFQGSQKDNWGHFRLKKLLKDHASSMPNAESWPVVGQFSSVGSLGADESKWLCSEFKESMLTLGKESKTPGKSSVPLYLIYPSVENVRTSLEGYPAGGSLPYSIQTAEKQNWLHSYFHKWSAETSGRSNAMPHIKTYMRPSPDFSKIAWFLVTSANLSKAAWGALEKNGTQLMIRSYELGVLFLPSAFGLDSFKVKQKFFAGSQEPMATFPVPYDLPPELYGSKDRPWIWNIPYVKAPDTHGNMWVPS
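Steps: enzyme plus compound, 15 min RT; add biotin/phosphotyrosine-FITC oligonucleotide (15 nM final), react 5 min; add donor/acceptor beads (10 ug/ml final), 10 min; read AlphaScreen. Tdp1 at 1 nM final.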
TDP1 cell noCPT: qHTS for Inhibitors of human tyrosyl-DNA phosphodiesterase 1 (TDP1): qHTS in cells in absence of CPT | Potency, µM (top dose mostly 46.2 µM), most hits filed as inhibitors | actives 15% (n = 420,000) | DT40 Tdp1-/- hTDP1 cells, no CPT, ATP luminescence, 48 h; further: nearly all actives have a fitted effect of over 55% in size
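Growth of hTDP1-complemented DT40 Tdp1-knockout cells is measured by ATP luminescence after at least 48 hr compound exposure at 37 °C, with DMSO substituting for the 20 nM CPT used in the parallel screen.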
ClpP mod: qHTS Assay for Activators of ClpP; purified B. subtilis ClpP, FRET peptide cleavage, 20 min; Potency, µM (titrated, usually from 57.5 µM); actives 1.9% (n = 340,000); AID 651965, 2013; active means well fitted falling curve with a large enough effect; inconclusive means small, poorly fitted or top-dose-only effect; inactive means no such curve, though single readings can be large or run the other way; further: the source files actives as falling curves though it sought activators and does not explain the sign; nearly all actives have a fitted effect of over 65% in size
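Buffer: 100 mM Tris/HCl pH8, 100 mM KCl, 0.05% low protease BSA, 2.5% glycerol, 0.01% Tween-20. ClpP 10 microg/mL final; 20 min RT; delta FRET normalized to ADEP and DMSO controls.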
Of the large screens only hits and unclear results are named; the others gave an inactive call. Unless noted, the call rests on the fitted dose curve; in most records, active means well fitted curve in the direction sought with a large enough effect; inconclusive means small, poorly fitted or top-dose-only effect, or another doubt; inactive means no such curve, though single readings can be large; an effect the other way counts as inactive or inconclusive.

CCOC(=O)N1C(=O)[C@@](c2ccc(Cl)cc2)(C(C)C)N1C(=O)OCC	DT40 TDP1 CPT 20.6µM, TDP1 cell noCPT inconclusive (no result: TDP1 inh)
CCC(=O)NC(=S)Nc1ccccc1F	ClpP mod 13µM
Cc1nc(N2CCN(Cc3ccc(Cl)cc3)CC2)c2oc3ccccc3c2n1	DT40 TDP1 CPT 23.1µM, TDP1 cell noCPT 16.4µM (no result: ClpP mod)
CCOc1ccc(CCNC(=O)CSc2nc3ccccc3nc2Cc2ccc(C)cc2)cc1OCC	none
COC(=O)c1ccc(C(=O)Nc2cc(Cl)ccc2Cl)cc1NC(=O)c1ccc(N(C)C)cc1	DT40 TDP1 CPT 25.9µM, TDP1 cell noCPT inconclusive
COc1cccc(C(=O)NC(=O)Nc2ccc(-n3nc(C(F)(F)F)cc3C(F)(F)F)cc2)c1	none
CN(Cc1ccc2c(c1)CN(C(=O)c1cccc(N(C)C)c1)CCO2)Cc1cc(C2CC2)n[nH]1	TDP1 cell noCPT 23µM (no result: TDP1 inh, ClpP mod)
CCOc1ccccc1N1CC(C(=O)Nc2cc(S(C)(=O)=O)ccc2Cl)CC1=O (configuration not stated)	none (no result: TDP1 inh)
COc1ccc2oc(-c3ccc(O)cc3)cc(=O)c2c1	DT40 TDP1 CPT inconclusive, TDP1 cell noCPT 27µM (no result: ClpP mod)
COC(=O)c1cccc(C23CC4(C2)[C@H](CN(Cc2ccc(-c5ccccc5)cc2)[C@@H]4c2ccccc2)C3c2ccccc2)c1 (some centres not stated)	TDP1 cell noCPT inconclusive
Cn1c(O)c(N=NC(=O)c2ccccc2O)c2ccccc21	DT40 TDP1 CPT 13µM, TDP1 inh inconclusive, TDP1 cell noCPT 16.4µM (no result: ClpP mod)
Cc1ccccc1C(=O)NC(=S)Nc1ccc(Cc2ccncc2)cc1	TDP1 cell noCPT inconclusive
O=C(NCc1ccccc1OC(F)(F)F)C1CCC(=O)N(Cc2ccccn2)C1 (configuration not stated)	DT40 TDP1 CPT 16.4µM, TDP1 cell noCPT inconclusive
O=C(Nc1cccc(-c2csc(Nc3cccc(C(F)(F)F)c3)n2)c1)c1cc([N+](=O)[O-])cc(C(F)(F)F)c1	DT40 TDP1 CPT 7.31µM, TDP1 cell noCPT 5.8µM
CCOc1ccc2nc(NC(=O)c3ccoc3C)sc2c1	DT40 TDP1 CPT 9.2µM, TDP1 cell noCPT 8.2µM
O=C(/C=C/c1cccnc1)c1cccc(O)c1	DT40 TDP1 CPT 2.9µM, TDP1 cell noCPT 2.9µM (no result: TDP1 inh, ClpP mod)
COCCNC(=O)C(c1ccc(O)cc1)N(Cc1ccccc1)C(=O)CCC(=O)Nc1nccs1 (configuration not stated)	none (no result: ClpP mod)
COc1ccc(CCNC(=O)NCc2noc3ccccc23)c(OC)c1	DT40 TDP1 CPT inconclusive, TDP1 cell noCPT 20.6µM
Cc1csc2nc(O)c(C(=O)NCCC3=CCCCC3)c(=O)n12	DT40 TDP1 CPT 15µM, TDP1 cell noCPT 7.3µM
COc1cccc(NC(=O)CSc2nc3ccccc3nc2N2CCOCC2)c1	DT40 TDP1 CPT inconclusive, TDP1 cell noCPT inconclusive
CC(C)(C)C1CCc2nc(NC(=O)Cc3ccc(Cl)cc3)sc2C1 (configuration not stated)	DT40 TDP1 CPT 6.51µM, TDP1 cell noCPT 7.31µM
Cc1ccc(C2N(c3ccccc3)C(=O)N3CCCN23)cc1 (configuration not stated)	DT40 TDP1 CPT inconclusive
N/C(Cc1ccc(Cl)cc1)=N\OC(=O)c1ccc2ccccc2c1	DT40 TDP1 CPT inconclusive, TDP1 cell noCPT inconclusive
CC(=O)c1ccc(NC(=O)N2CCN(c3cccc(Cl)c3)CC2)cc1	DT40 TDP1 CPT 12µM, TDP1 cell noCPT 12µM
O=c1[nH]cnc2c1ncn2C1CC(O)C(CO)O1 (configuration not stated)	DT40 TDP1 CPT inconclusive, TDP1 cell noCPT inconclusive (no result: ClpP mod)
Cc1ccsc1-c1nc(-c2ccccc2)c(-c2ccccc2)[nH]1	DT40 TDP1 CPT inconclusive, TDP1 cell noCPT inconclusive, ClpP mod 28µM
O=C(O)COc1ccccc1/C=C1\C(=O)Nc2ccc(Br)cc21	ClpP mod 25µM (no result: TDP1 inh)
Cc1cc(C(=O)CN2C(=O)C(=O)N(C3CCCC3)C2=O)c(C)n1CCc1ccccc1	DT40 TDP1 CPT inconclusive, TDP1 cell noCPT inconclusive
COc1ccc(OC)c(CN2CCN(CC(=O)Nc3ccccc3C(=O)NC3CC3)CC2)c1	none
COc1ccc(Cl)cc1S(=O)(=O)NC(C)c1cnn(-c2ccccn2)c1C (configuration not stated)	TDP1 cell noCPT inconclusive (no result: TDP1 inh)
COc1ccccc1NS(=O)(=O)c1cc(N)ccc1N1CCCC1	DT40 TDP1 CPT inconclusive, TDP1 cell noCPT inconclusive
CCC1(C)CC(=O)N(c2ccc(F)c(Cl)c2)C(=O)C1	none (no result: TDP1 inh)
COc1ccc(C(=O)NC(=S)Nc2ccc(Cc3ccncc3)cc2)cc1	DT40 TDP1 CPT inconclusive, TDP1 cell noCPT 18µM (no result: ClpP mod)
O=C(CSc1n[nH]c(-c2ccccc2O)n1)N1CCCc2ccccc21	DT40 TDP1 CPT inconclusive, TDP1 cell noCPT 21µM
C=CC1=C2C=C(C3CC3)N(Cc3ccc4c(c3)OCO4)C=C2C(=O)C(C)(OC(=O)c2ccco2)C1=O (configuration not stated)	none (no result: DT40 TDP1 CPT, TDP1 cell noCPT, ClpP mod)
CCCC(C(=O)NCC1CCCO1)N(Cc1ccco1)C(=O)CNS(=O)(=O)c1ccccc1 (configuration not stated)	ClpP mod 25µM
COc1ccc(-c2nc3ccc(NS(=O)(=O)c4ccc(C)cc4)cc3o2)cc1	DT40 TDP1 CPT inconclusive, TDP1 cell noCPT 10µM
Cc1ccc(NC(=O)c2ccc(-c3nn(C)c(=O)c4ccccc34)cc2)cc1	DT40 TDP1 CPT 21µM, TDP1 cell noCPT inconclusive
Cc1cc(C(=O)NNC(=S)Nc2cccc(C(F)(F)F)c2)nn1C	DT40 TDP1 CPT inconclusive, TDP1 cell noCPT inconclusive
CCOc1ccc(C(=O)Nc2ccc3oc(-c4cccc5ccccc45)nc3c2)cc1	DT40 TDP1 CPT inconclusive, TDP1 cell noCPT inconclusive
Cc1noc(C)c1C(=O)OCC(=O)c1ccc[nH]1	none
O=C(CSc1nnc(-c2cccnc2)n1-c1ccccc1)Nc1ccccn1	DT40 TDP1 CPT inconclusive, TDP1 cell noCPT 16.4µM

Source: PubChem (National Center for Advancing Translational Sciences (NCATS))
